Experimental data: the antibiotic and cytotoxicity screens of Wong et al. (2023)
The whole screen tested about 39,000 compounds, of which about 1,500 (3.8%) were called active. The sample as a whole holds a higher share of actives than the screen did.

What follows are molecules tested on HSkMC (human skeletal muscle cells) (assay: cytotoxicity call (relative viability < 0.9)). Conditions: 10 µM.

SMILES	cytotoxicity call
C[C@H](CO)N1C[C@H](C)[C@@H](CN(C)Cc2ccccc2C(F)(F)F)OCc2ccccc2-c2c(n(C)c3ccccc23)C1=O	active
C[C@@H]1CN([C@H](C)CO)C(=O)c2cc(NC(=O)NC3CCCCC3)ccc2O[C@H]1CN(C)C(=O)Nc1cccc2ccccc12	inactive
CC(C)NC(=O)Nc1cccc2c1O[C@@H](CN(C)S(=O)(=O)c1ccccc1)[C@H](C)CN([C@H](C)CO)C2=O	inactive
CN(C)[C@@H](CN)c1cccn1C	inactive
O=C(C[C@H]1C[C@@H]2c3cc(NC(=O)Nc4ccccc4F)ccc3O[C@@H]2[C@H](CO)O1)NCc1ccc(Oc2ccccc2)cc1	active
CO[C@H]1CN(C)C(=O)c2cc(NC(=O)NC(C)C)ccc2OC[C@H](C)N(Cc2ccc(-c3ccccn3)cc2)C[C@@H]1C	inactive
NC(=O)NCC#Cc1ccc2c(c1)[C@]1(C(=O)N2)[C@H](c2ccccc2OCCO)N2[C@H](c3ccccc3)[C@H](c3ccccc3)OC(=O)[C@H]2[C@@H]1C(=O)N1CCCCCCC1	inactive
COc1ccc(S(=O)(=O)Nc2ccc3c(c2)C(=O)N([C@@H](C)CO)C[C@@H](C)[C@H](CN(C)S(=O)(=O)c2ccc(F)cc2)O3)cc1	inactive
C[C@H](CO)N1C[C@H](C)[C@@H](CN(C)Cc2ccc(Oc3ccccc3)cc2)Oc2c(NC(=O)C3CC3)cccc2C1=O	inactive
COc1ccc(C(=O)NCc2ccc(OCCN(C)C)cc2)cc1OC	inactive
COCCCN1C(=O)[C@@]2(Cc3ccccc31)c1ccccc1C(=O)N(Cc1ccccc1)[C@H]2c1ccc(CO)cc1	inactive
C[C@H]1CN([C@@H](C)CO)C(=O)Cc2cc(NC(=O)Nc3cccc4ccccc34)ccc2O[C@@H]1CN(C)Cc1ccc(C(F)(F)F)cc1	inactive
O=C1Nc2ccc(I)cc2C1=Cc1cc(Br)c(O)c(Br)c1	active
C[C@H]1CN([C@@H](C)CO)C(=O)Cc2cc(NC(=O)Nc3ccc(F)cc3)ccc2O[C@@H]1CN(C)CC1CCCCC1	inactive
Nc1ccc(/C=C/C(=O)NCc2cc3cc(-c4ccc(C(=O)N5CCC(F)(F)CC5)cc4)cc(-c4ccc(F)cc4)c3o2)cn1	active
Cc1ccc(S(=O)(=O)Nc2ccc3c(c2)CC(=O)N([C@@H](C)CO)C[C@H](C)[C@H](CN(C)Cc2ccc(Cl)c(Cl)c2)O3)cc1	active
CN(C)C(=O)c1ccc(-c2cccc(-c3nc(C(=O)NC4CCCC4)cc4c3[C@H](CCO)N([S@@](=O)C(C)(C)C)C4)c2)cc1	inactive
C[C@@H]1CN([C@H](C)CO)C(=O)c2cc(NC(=O)Nc3ccc(C(F)(F)F)cc3)ccc2O[C@@H](C)CCCCO[C@@H]1CN(C)Cc1ccc(C(F)(F)F)cc1	active
O=C(C[C@@H]1C[C@H]2c3cc(NC(=O)C4CCOCC4)ccc3O[C@H]2[C@@H](CO)O1)NCc1cc(F)ccc1F	inactive
COCC(=O)N1CC(C)(C)c2cc(-c3csc(NC(=O)c4ccc(F)c(OC(F)(F)F)c4)n3)ccc21	inactive
O=C(CCCCCNC(=O)OCCCCO[C@H]1C[C@@H](c2ccc(C(F)(F)F)cc2)C=C(C(=O)N2CCN(Cc3ccccc3)CC2)O1)NO	inactive
C=CCC[C@H](Cc1ccc(F)cc1)C(=O)OC[C@@H](Cc1c[nH]c2ccccc12)NC(=O)[C@@H](CC=C)CC(=O)N(CCO)Cc1ccccc1	inactive

SMILES	cytotoxicity call
CCCNC(=O)C[C@H]1CC[C@H]2[C@@H](COc3ccc(NS(=O)(=O)c4ccccc4C)cc3C(=O)N2C)O1	inactive
COc1ccc(S(=O)(=O)N(C)C[C@H]2OCCCC[C@H](C)Oc3ccc(NS(=O)(=O)c4cn(C)cn4)cc3C(=O)N([C@@H](C)CO)C[C@H]2C)cc1	active
C[C@H](CO)N1C[C@H](C)[C@H](CN(C)Cc2ccccc2)Oc2ccc(NC(=O)Nc3ccc(C(F)(F)F)cc3)cc2C1=O	inactive
C[C@@H]1CN([C@H](C)CO)C(=O)c2cc(NC(=O)NC3CCCCC3)ccc2O[C@@H](C)CCCCO[C@H]1CN(C)S(=O)(=O)c1cccs1	inactive
C[C@@H]1CCCCO[C@H](CN(C)S(=O)(=O)c2cccs2)[C@H](C)CN([C@@H](C)CO)C(=O)c2cc(NC(=O)Cc3ccccc3)ccc2O1	inactive
Cc1ccc(S(=O)(=O)N(C)C[C@@H]2OCCCC[C@H](C)Oc3ccc(NC(=O)Nc4ccc(F)cc4)cc3C(=O)N([C@@H](C)CO)C[C@@H]2C)cc1	inactive
CC(C)C[C@H]1NC(=O)N(C)C1=O	inactive
NC(=O)c1c(Cl)ncc2c1NCC2	inactive
C[C@@H]1CN([C@H](C)CO)C(=O)Cc2cc(NC(=O)Nc3ccccc3)ccc2O[C@H]1CN(C)Cc1ccc(-c2ccccc2)cc1	inactive
CN(C)C(=O)C[C@H]1C=C[C@@H](NC(=O)C2CC2)[C@@H](CO)O1	inactive
C[C@@H]1CN([C@H](C)CO)C(=O)c2c(c3ccccc3n2C)-c2ccccc2CO[C@@H]1CN(C)Cc1ccc(F)cc1	inactive
CC(C)NC(=O)Nc1ccc2c(c1)C(=O)N([C@H](C)CO)C[C@@H](C)[C@@H](CN(C)Cc1ccc(Oc3ccccc3)cc1)O2	inactive
CCN(CC)CCCCNc1ncc2cc(-c3cc(OC)cc(OC)c3)c(NC(=O)NC(C)(C)C)nc2n1	active
CO[C@H](CN(C)S(=O)(=O)c1cccc(Cl)c1)[C@@H](C)CN([C@@H](C)CO)S(=O)(=O)c1cccc(Cl)c1	inactive
Nc1ccccc1C(=O)C[C@H](N)C(=O)O	inactive
C[C@@H]1CO[C@]2(O[C@H]3C[C@H]4[C@H]5C[C@H](O[C@H]6O[C@@H](C)[C@@H](O)[C@@H](O[C@@H]7O[C@@H](C)[C@H](O)[C@@H](O)[C@H]7O)[C@@H]6O)[C@H]6C[C@@H](O)CC[C@]6(C)[C@@H]5CC[C@]4(C)[C@H]3[C@@H]2C)[C@@H](O)C1	inactive
CN(C)Cc1ccc([C@@H](N)c2ccncc2)cc1	inactive
OC[C@H]1O[C@@H](S[C@@H]2O[C@H](CO)[C@H](O)[C@H](n3cc(-c4cccc(F)c4)nn3)[C@H]2O)[C@H](O)[C@@H](n2cc(-c3cccc(F)c3)nn2)[C@H]1O	inactive
C[C@@H]1CN([C@H](C)CO)C(=O)c2cccc(NC(=O)Nc3ccc(C(F)(F)F)cc3)c2O[C@@H]1CN(C)C(=O)Nc1cccc2ccccc12	active
COc1ccc(S(=O)(=O)Nc2ccc3c(c2)C(=O)N([C@@H](C)CO)C[C@@H](C)[C@H](CN(C)Cc2ccc(-c4ccccc4)cc2)O3)cc1	active
COc1ccc2c3c([nH]c2c1)[C@H](CO)N(Cc1ccc(cc1)Cl)C[C@]13CCN(CC1)Cc1ccccc1	active
C[C@@H]1CCCCO[C@@H](CN(C)S(C)(=O)=O)[C@@H](C)CN([C@H](C)CO)C(=O)c2cc(NC(=O)CCCN(C)C)ccc2O1	inactive

SMILES	cytotoxicity call
Cc1noc(C)c1S(=O)(=O)Nc1cccc2c1O[C@@H](CN(C)Cc1ccc3c(c1)OCO3)[C@@H](C)CN([C@@H](C)CO)C2=O	inactive
COc1ccc(NC(=O)Nc2ccc3c(c2)CC(=O)N([C@H](C)CO)C[C@@H](C)[C@H](CN(C)Cc2ccc(Oc4ccccc4)cc2)O3)cc1	inactive
CC(C)(C)[S@](=O)N1Cc2cc(C(=O)NCc3ccncc3)nc(-c3cccc(-c4cccc(C#N)c4)c3)c2[C@@H]1CCO	inactive
C[C@H]1CN([C@@H](C)CO)C(=O)c2cc(NC(=O)Nc3ccc(C(F)(F)F)cc3)ccc2O[C@@H]1CN(C)Cc1ccccc1	inactive
COC1=CC(=O)C(O)=CC1=CC=Cc1ccccc1	active
CNc1nc(OCC#N)nc(N2CCCCC2)n1	inactive
C[C@H](O)C#Cc1cnc2c(c1)C(=O)N([C@@H](C)CO)C[C@H](C)[C@H](CN(C)C(=O)CN1CCOCC1)O2	inactive
C[C@@H]1CN([C@@H](C)CO)C(=O)c2cccc(NC(=O)Nc3cccc4ccccc34)c2O[C@@H]1CN(C)S(=O)(=O)c1cccs1	inactive
COc1ccc(S(=O)(=O)N(C)C[C@@H]2OCc3cn(nn3)CCCC(=O)N([C@H](C)CO)C[C@@H]2C)cc1	inactive
CC(=O)OCC(=O)C1(O)CCC2C3CCC4CC(O)CCC4(C)C3C(=O)CC21C (stereo unspecified)	inactive
C[C@H](CO)N1C[C@H](C)[C@@H](CN(C)Cc2ccc(Oc3ccccc3)cc2)Oc2ccc(NC(=O)Nc3ccccc3)cc2C1=O	inactive
C[C@H]1CCCCO[C@@H](CN(C)C(=O)Nc2cccc3ccccc23)[C@@H](C)CN([C@@H](C)CO)C(=O)c2cc(NC(=O)C3CCCCC3)ccc2O1	inactive
O=C(C[C@H]1CC[C@H]2[C@@H](COC[C@@H](O)CN2Cc2ccccc2F)O1)N[C@@H]1CCN(Cc2ccccc2)C1	inactive
C[C@H](CO)N1C[C@H](C)[C@@H](CN(C)Cc2ccc(-c3ccccc3)cc2)Oc2ccc(NS(=O)(=O)c3ccc(F)cc3)cc2CC1=O	inactive
CN1C(=O)C[C@@H]2[C@@H]1CCN2C(=O)c1ccc[nH]1	inactive
Cn1cc(N2C[C@]3(CNCCOC3)OCC2=O)cn1	inactive
CN1C[C@@H](O)COC[C@H]2O[C@H](CC(=O)N3CCN(c4ccccc4)CC3)CC[C@@H]21	inactive
C[C@H](CO)N1C[C@H](C)[C@@H](CN(C)Cc2ccc(Cl)c(Cl)c2)Oc2ccc(NC(=O)Nc3ccc(C(F)(F)F)cc3)cc2C1=O	active
COc1nsnc1N1CCOCC1	inactive
COc1ccccc1C#Cc1ccc2c(c1)O[C@@H](CN(C)Cc1ccncc1)[C@H](C)CN([C@H](C)CO)S2(=O)=O	active
C[C@H](CO)N1C[C@H](C)[C@H](CN(C)Cc2ccc(Oc3ccccc3)cc2)Oc2ccc(NS(=O)(=O)c3ccccc3)cc2CC1=O	inactive
